Screen size: about 200,000 compounds; about 5,100 (2.5%) were called active.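 Rule for the calls: active = activation above the screen-wide mean activation plus 3 SD (cut at about 130% in these data); inactive = the rest.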 Many of the other results were omitted from the sample, so actives are more common in it than they were.

64 compounds from PubChem BioAssay AID932 (The Scripps Research Institute Molecular Screening Center, 2007) can be followed below.

The test is described as follows: STAT1 signaling activators, primary screen, cell-based, HTS, luciferase reporter (AID 932).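 Note: raw ratio to IFN-gamma control signal so 100% means no change and 0% no light.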 As to conditions: NIH 3T3 STAT1-luciferase reporter, IFN-gamma, luminescence; at 5.5 µM; hits give high values; 100% = IFN-gamma alone, no compound.
As to `OCCC1CN(Cc2cnc(-c3ccccc3)s2)CCN1CCc1ccccc1` (centres undefined), the activation (% of control) was 100% (inactive).

For `Cc1ccc(NC(=O)c2c(NC(=O)CCC(=O)O)sc3c2CCCCC3)cc1`, the activation (% of control) is 105% (inactive).

With `Cc1ccc2nc(-c3ccc(NC(=O)CN(C)S(=O)(=O)c4ccccc4)cc3)sc2c1`, the activation (% of control) was 102% (inactive).

Take `O=C(O)Cc1sc(-c2ccc(C(=O)O)cc2)nc1-c1ccccc1`: the activation (% of control) is 93.7% (inactive).

As for `Cc1cccc(NC(=O)c2ccc3ccccc3n2)n1`, the activation (% of control) was 131% (active).

With `COc1ccccc1Nc1ncnc2c1oc1ccccc12`, the activation (% of control) was 137% (active).

On to `O=C(COC(=O)c1ccccc1C(=O)c1ccccc1)c1ccco1`, for which the activation (% of control) is 103% (inactive).

Regarding `COc1ccc(-n2nc3c(c2NC(=O)c2ccc(N4C(=O)CCC4=O)cc2)CSC3)cc1`, the activation (% of control) is 96.7% (inactive).

Take `Cc1ccc(Nc2nc(-c3ccc(O)cc3O)cs2)nc1`: the activation (% of control) was 143% (active).

For `CC(=O)Nc1ccc(-c2csc(NC(=O)Nc3ccccc3)n2)cc1`, the activation (% of control) was 95.7% (inactive).

For `COc1cc(C)c(Cl)cc1S(=O)(=O)n1ccnc1`, the activation (% of control) is 92.5% (inactive).

Take `CC(C)C(=O)Nc1ccc(C(=O)NNC(=O)c2cccs2)cc1`: the activation (% of control) is 102% (inactive).

As to `C/C=C/c1ccc(OCCCCN2CCC(C)CC2)c(OC)c1`, the activation (% of control) is 98.3% (inactive).

For the compound `COc1ccc(-n2c(C)nc3c(cnn3-c3ccccc3)c2=O)cc1`, the activation (% of control) is 88.7% (inactive).

In the case of `COc1cc(CNc2ncn[nH]2)ccc1OCc1ccccc1C`, the activation (% of control) is 131% (active).

Consider `N=C1C(=O)OCC1c1ccccc1NC(=O)CN1CCCCC1` (centres undefined), for which the activation (% of control) was 86.4% (inactive).

For the compound `O=C(Cc1nn[nH]n1)NCCC1=CCCCC1`, the activation (% of control) was 94.3% (inactive).

As to `Cc1cc(C(=O)NCCCc2ccccc2)no1`, the activation (% of control) is 110% (inactive).

Regarding `O=C(CSCc1ccc(Cl)cc1)N1CCCCC1`, the activation (% of control) is 121% (inactive).

Take `C/C(=N/NS(=O)(=O)c1ccccc1)c1ccc(NC(=O)C(F)(F)F)cc1`: the activation (% of control) was 105% (inactive).

On to `O=C(Cn1nnc(-c2ccccc2)n1)NCc1ccccc1`, for which the activation (% of control) is 100% (inactive).

Turning to `COC(=O)C1=C(C(=O)OC)C(c2cc([N+](=O)[O-])ccc2O)c2sc(=O)[nH]c2S1` (centres undefined), the activation (% of control) was 98.4% (inactive).

For `COc1ccc(C(=O)/C=C/Nc2ccccn2)cc1`, the activation (% of control) is 23.6% (inactive).

As to `O=C1c2ccccc2NC(c2ccc(-c3cccc(Cl)c3)o2)N1O` (centres undefined), the activation (% of control) was 132% (active).

Regarding `COC(=O)c1cccc([N+](=O)[O-])c1CS(=O)(=O)c1ccc(C)cc1`, the activation (% of control) is 98.8% (inactive).

For `CCN1CCN(C(=O)CCN2C(=O)c3ccccc3C2=O)CC1`, the activation (% of control) is 96.8% (inactive).

In the case of `Cc1cc(C)n(-c2nnc(N3CCN(c4ccccc4)CC3)nn2)n1`, the activation (% of control) is 104% (inactive).

As to `CCOC(=O)c1sc(NC(=O)c2ccncc2)nc1C`, the activation (% of control) was 109% (inactive).

Turning to `Cc1ccc(NC(=O)c2cccs2)cc1S(=O)(=O)N(C)C`, the activation (% of control) was 101% (inactive).

With `Cc1ccnc(NC(=O)c2ccc(NC(=O)c3ccco3)cc2)c1`, the activation (% of control) was 129% (active).

Take `Cc1ccc(OCC(=O)NC(C)c2ccccc2)c([N+](=O)[O-])n1` (centres undefined): the activation (% of control) was 117% (inactive).

For `CCn1ccnc1CN1CCCC(C(=O)c2ccc3c4c(cccc24)CC3)C1` (centres undefined), the activation (% of control) is 89.5% (inactive).

On to `CC(=O)NS(=O)(=O)c1ccc(NC(=O)C2C3C=CC(C3)C2C(=O)O)cc1` (centres undefined), for which the activation (% of control) is 99.5% (inactive).

Regarding `COc1ccc(N=Cc2c(O)[nH]c3ccccc23)cc1OC`, the activation (% of control) was 145% (active).

Take `CCc1ccc2c(c1)C(c1ccc([N+](=O)[O-])cc1)=NNC(c1ccccc1)=N2`: the activation (% of control) was 95.2% (inactive).

As to `CCOc1ccc(C(C)=O)cc1COC(=O)c1cnc(Cl)c(Cl)c1`, the activation (% of control) was 101% (inactive).

In the case of `COc1cc(C(=O)NCc2ccc3c(c2)cc(C)n3C)cc(OC)c1OC`, the activation (% of control) is 89.2% (inactive).

`c1n[nH]c(NCc2ccc3c(c2)OCO3)n1`: the activation (% of control) is 89.7% (inactive).

As to `CCOC(=O)N1CCN(C(=O)C2CCN(Cc3ccc(OC)cc3OC)CC2)CC1`, the activation (% of control) was 94.7% (inactive).

Take `COc1ccc(/C(N)=N/OC(=O)Oc2ccccc2)cc1`: the activation (% of control) is 98.3% (inactive).

Regarding `CCOc1ccc(S(=O)(=O)Nc2ccncc2)c(C)c1C`, the activation (% of control) was 97% (inactive).

`Cc1cc(NS(=O)(=O)c2ccc(NC(=O)c3cccc(OC(F)F)c3)cc2)nc(C)n1`: the activation (% of control) is 105% (inactive).

For the compound `Brc1ccc2nc(N3CCCC3)sc2c1`, the activation (% of control) was 134% (active).

Consider `Cc1ccc(O)c(CCc2ccccc2)n1`, for which the activation (% of control) was 104% (inactive).

In the case of `Cc1ccc(NC(=O)c2cc(-c3ccc(C)o3)nc3ccccc23)nc1`, the activation (% of control) was 91.3% (inactive).

Turning to `CC(C)(C)C1CCC(=NNC(=O)c2ccc(Br)o2)CC1` (centres undefined), the activation (% of control) is 121% (inactive).

On to `CCc1ccc(C2N3CC4([N+](=O)[O-])CN2CC([N+](=O)[O-])(C3)C4(C)C)cc1` (centres undefined), for which the activation (% of control) is 90.6% (inactive).

`N#C/C(=C/c1cccc([N+](=O)[O-])c1)c1nnc2n1CCCCC2`: the activation (% of control) was 100% (inactive).

Consider `c1csc(-c2nc(-c3ccncc3)no2)c1`, for which the activation (% of control) was 130% (active).

For the compound `Cc1ccc2nc(-c3ccc(NC(=O)c4cccnc4)cc3)oc2c1`, the activation (% of control) is 93.8% (inactive).

In the case of `CCN(CC)C(=O)c1sc2nc(-c3ccccc3)ccc2c1N`, the activation (% of control) is 146% (active).

In the case of `O=C(CCCc1ccccc1)NCc1ccccc1`, the activation (% of control) was 108% (inactive).

As to `O=C(Nc1ccc(Br)cn1)c1ccc([N+](=O)[O-])cc1Cl`, the activation (% of control) was 142% (active).

Take `Cc1nc2ccccc2nc(C)c1=NOCc1ccc(Cl)cc1Cl`: the activation (% of control) is 111% (inactive).

Take `Cc1nnc(CN(C)Cc2cn[nH]c2-c2ccc(-c3ccccc3)cc2)o1`: the activation (% of control) was 114% (inactive).

For `Cc1cccc(NC(=O)c2cccc(C(F)(F)F)c2)c1`, the activation (% of control) is 107% (inactive).

Take `CC(=O)OC(C(=O)NC1CCCCC1)c1ccccc1` (centres undefined): the activation (% of control) was 95.8% (inactive).

Take `Cc1ccc(NC(=S)N(CCCN2CCCC2)Cc2cccn2Cc2ccc(Cl)cc2)cc1`: the activation (% of control) was 85.3% (inactive).

As for `COc1cccc(C(=O)Nc2nc3ccc(S(C)(=O)=O)cc3s2)c1`, the activation (% of control) was 119% (inactive).

Take `Cc1ccc(-c2cn3cc(C)ccc3n2)cc1`: the activation (% of control) is 12.9% (inactive).

On to `O=S(=O)(NCCc1ccc(F)cc1)c1cccc2cccnc12`, for which the activation (% of control) was 102% (inactive).

Turning to `CN(c1ccccc1)S(=O)(=O)c1ccc(Cl)c(C(=O)NCCc2c[nH]c3ccccc23)c1`, the activation (% of control) is 95% (inactive).

`O=C(NC1CCC(O)CC1)c1ccc(S(=O)(=O)NCc2ccco2)cc1` (centres undefined): the activation (% of control) was 93.2% (inactive).

As to `Cc1cc(C)c2nc(NC(=O)C3CCCO3)sc2c1` (centres undefined), the activation (% of control) was 151% (active).
